Laboratory results as given in the supplement of paper PMC12669032.
Values joined by “and” are separate entries in the source; they are usually repeats but may differ in a detail not shown here. Equal entries are not always repeated. Values without a mark were called inactive.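 How the source made its calls: active = AUC reduced over 20% with Padj below 0.05 in at least 2 of 3 replicates; inactive = otherwise.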

Assays:
Test in all cases: growth AUC relative to DMSO control (median of replicates) (fraction); higher = more growth (less inhibition), active = hit call of the paper
Conditions in all cases: 20 µM; 24 h
Coprococcus comes = test system: Coprococcus comes
Method in brief: (§1)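 Hourly OD600 readings over 24 h tracked anaerobic gut bacterial monocultures grown at 37 °C in mGAM from OD600 0.05 with 20 µM compound (1% DMSO). After the minimum OD was set to 0, area under the growth curve was normalised to the plate median of solvent-only wells, or to row and column medians on the industrial chemical plate. Values are medians of three biological replicates grown on separate days.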

Escherichia coli ED1a = test system: Escherichia coli ED1a
Method in brief: as §1

Escherichia coli IAI1 = test system: Escherichia coli IAI1
Method in brief: as §1

Eubacterium rectale = test system: Eubacterium rectale
Method in brief: as §1

[1] = test system: Fusobacterium nucleatum subsp. animalis
Method in brief: as §1

Lactobacillus gasseri = test system: Lactobacillus gasseri
Method in brief: as §1

Lactobacillus paracasei = test system: Lactobacillus paracasei
Method in brief: as §1

Odoribacter splanchnicus = test system: Odoribacter splanchnicus
Method in brief: as §1

[2] = test system: Parabacteroides distasonis
Method in brief: as §1

Parabacteroides merdae = test system: Parabacteroides merdae
Method in brief: as §1

| Compound | growth AUC (Coprococcus comes) | growth AUC (Escherichia coli ED1a) | growth AUC (Escherichia coli IAI1) | growth AUC (Eubacterium rectale) | growth AUC [1] | growth AUC (Lactobacillus gasseri) | growth AUC (Lactobacillus paracasei) | growth AUC (Odoribacter splanchnicus) | growth AUC [2] | growth AUC (Parabacteroides merdae) |
| --- | --- | --- | --- | --- | --- | --- | --- | --- | --- | --- |
| O=C1C[C@@H]2OCC=C3CN4CC[C@]56c7ccccc7N1[C@H]5[C@H]2[C@H]3C[C@H]46 | 0.984 | 0.973 | 0.985 | 1 | 0.909 | 0.928 | 1.09 | 1.08 | 0.988 | 0.967 |
| c1ccc2c(c1)-c1cccc3cccc-2c13 | 0.92 | 0.941 | 1 | 0.91 | 0.954 | 1.03 | 0.98 | 1 | 0.938 | 0.935 |
| CC(C)N(Cc1ccccc1)C(=O)C(C)(C)C | 0.988 | 0.966 | 0.971 | 1.03 | 0.969 | 0.814 | 0.934 | 1.07 | 0.989 | 0.948 |
| Fc1ccc(Oc2ccnc3cc(Cl)cc(Cl)c23)cc1 | 0.969 | 0.977 | 0.97 | 0.845 | 0.921 | 0.984 | 0.672 | 1 | 0.966 | 0.876 |
| N#Cc1sc2c(=O)c3ccccc3c(=O)c=2sc1C#N | 0.921 | 0.945 | 0.957 | 0.911 | 0.881 | 1.01 | 0.875 | 0.926 | 0.928 | 0.968 |
| CCOP(=S)(OCC)Oc1ccc([N+](=O)[O-])cc1 | 0.997 | 1 | 0.979 | 1.09 | 1.11 | 0.98 | 1.04 | 1.02 | 0.964 | 0.994 |
| COS(=O)(=O)[O-].Cn1c(-c2ccccc2)cc(-c2ccccc2)[n+]1C | 1 | 0.98 | 0.974 | 1 | 0.985 | 0.964 | 0.981 | 1.01 | 0.985 | 0.974 |
| CCCN(CCC)c1c([N+](=O)[O-])cc(C(F)(F)F)cc1[N+](=O)[O-] | 1 | 1.02 | 1.01 | 1.01 | 1.03 | 1.03 | 1.09 | 1.01 | 1.09 | 1.01 |
| CNC(=O)Oc1cccc2c1OC(C)(C)C2=O | 1.05 | 1.03 | 1.02 | 1.04 | 1.15 | 0.878 | 1.04 | 1.02 | 0.955 | 0.99 |
| CNC(=O)Oc1cccc(N=CN(C)C)c1.Cl | 1.04 | 1 | 1.05 | 1.04 | 1.07 | 1.02 | 1.04 | 1.02 | 1.03 | 1.02 |
| C/C(=N/Nc1nc(C)cc(C)n1)c1ccccc1C | 0.957 | 1.02 | 1.04 | 0.495 (active) | 1.16 | 0.994 | 1.1 | 0.666 | 1.07 | 1.07 |
| CC(=NC#N)N(C)Cc1ccc(Cl)nc1 | 1.06 and 0.993 | 0.994 and 1 | 0.982 and 1.08 | 0.908 and 0.994 | 0.987 and 0.952 | 0.985 and 1.03 | 1.03 and 0.987 | 1.04 and 1.02 | 1.02 and 1 | 1.04 and 0.98 |
| CCOC(=O)N(C)C(=O)CSP(=S)(OCC)OCC | 1.01 | 1.01 | 0.987 | 0.898 | 1.1 | 1.03 | 1.03 | 1.03 | 0.999 | 0.985 |
| O=c1oc2ccccc2c(O)c1C(CC(O)c1ccc(-c2ccc(Br)cc2)cc1)c1ccccc1 (stereo not given) | 0.923 | 1 | 0.97 | 0.883 | 0.936 | 0.801 | 0.838 | 0.167 (active) | 0.516 (active) | 0.25 (active) |
| CC(Oc1ccc(Oc2ccc(Cl)cc2Cl)cc1)C(=O)O (racemic) | 0.943 | 0.974 | 1.02 | 0.988 | 0.961 | 1.16 | 0.999 | 1.09 | 1.06 | 0.956 |
| CCS(=O)(=O)CCSP(=O)(OC)OC | 0.975 | 1.01 | 0.992 | 0.935 | 0.969 | 1.04 | 1.03 | 0.97 | 1.08 | 0.988 |
| Clc1nc(Cl)nc(Nc2ccccc2Cl)n1 | 1.03 | 1.01 | 0.998 | 0.859 | 1.02 | 0.991 | 1.01 | 1.08 | 1.04 | 0.969 |
| ClC1=C(Cl)C2(Cl)C(CBr)CC1(Cl)C2(Cl)Cl (stereo not given) | 0.994 | 0.956 | 0.986 | 1.01 | 0.969 | 0.858 | 1.03 | 1.01 | 0.973 | 0.973 |
| Nc1c(Cl)c(F)nc(OCC(=O)O)c1Cl | 0.99 | 0.992 | 1.03 | 0.918 | 0.971 | 1.11 | 1.16 | 1 | 0.972 | 1.01 |
